# Data as given in PubChem BioAssay (Tox21).
# Records with an inconclusive call do not appear. Entries that show only a call come without a potency. Some compounds were tested as several samples or in several runs, with calls that do not always agree. The source made the active and inactive calls. Unless noted, the call rests on the fitted dose curve; in most records, active means well fitted curve in the direction sought with a large enough effect in the repeat runs; inconclusive means weak or mixed curves; inactive means no such curve, though single readings can be large; an effect the other way counts as inactive or inconclusive.
# Legend:
# [1] = qHTS assay to identify small molecule agonists of the estrogen receptor alpha (ER-alpha) signaling pathway in the presence of an antagonist - cell viability counter screen (AID 1259386);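 further: series mostly up to about 92 µM; cells exposed to compounds for 22 h at 37 °C before the viability read; nearly all actives have a fitted effect of over 30% in size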
# Summary of the method: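 VM7Luc4E2, stripped-serum pre-culture 5 d; 24hr plating; +ICI-182,780 10.0nM final; cpds 15 conc, 22hr, 37C/5% CO2; CellTiter-Fluor added at 21hr, fluorescence 1hr later.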
# [2] = biological target: Progesterone receptor (Homo sapiens) (UniProt P06401); assay: qHTS assay to identify small molecule agonists of the progesterone receptor (PR) signaling pathway (AID 1346784; calls by dose curve; further: nearly all actives have a fitted effect of over 30% in size)
# Summary of the method: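 The screen uses PR-UAS-bla HEK 293T cells in charcoal-stripped serum (2%). Compounds are applied for 16 hr at 37C after a 6 hr pre-incubation, and reporter activity is detected with a FRET beta-lactamase substrate after 2 hr at room temperature.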
# [3] = biological target: Progesterone receptor (Homo sapiens) (UniProt P06401); assay: qHTS assay to identify small molecule antagonists of the progesterone receptor (PR) signaling pathway (AID 1346795; active means well fitted inhibition curve with a large enough effect in the signal ratio in the repeat runs, not every such curve was filed as active; the % refers to the signal ratio)
# Summary of the method: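 After 6 hr plating at 37C in 2% stripped-serum medium, PR-UAS-bla HEK293T cells got compounds, then 1 nM R5020. Sixteen hours later, LiveBLAzer substrate was applied for 2 hr at room temperature and fluorescence was recorded.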
# [4] = qHTS assay to identify small molecule antagonists of the progesterone receptor (PR) signaling pathway - cell viability counter screen (AID 1346798); further: series mostly up to about 92 µM; nearly all actives have a fitted effect of over 50% in size
# Summary of the method: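 Viability was determined by ATP-based luminescence (CellTiter-Glo) in PR-UAS-bla HEK293T cells cultured in 2% charcoal-stripped serum and incubated 16 hr with compounds under R5020 stimulation.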
# [5] = qHTS assay to identify small molecule agonists of the progesterone receptor (PR) signaling pathway - cell viability counter screen (AID 1346799; calls by dose curve; further: nearly all actives have a fitted effect of over 45% in size)
# Summary of the method: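 Viability was scored by ATP luminescence (CellTiter-Glo, 30 min, room temperature) in the same wells used for the reporter readout, after 16 hr compound exposure of PR-UAS-bla HEK293T cells.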
# [6] = qHTS assay to identify small molecule antagonists of the TGF-beta/Smad signaling pathway - cell viability counter screen (AID 1346824); further: nearly all actives have a fitted effect of over 50% in size
# Summary of the method: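 SBE-bla HEK 293T cells, incubated overnight, then compound plus 0.25 ng/mL TGF-beta1 (stock added) for 5 hr at 37 C. Viability was read in the same wells by CellTiter-Glo luminescence after 30 min at room temperature.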
# [7] = qHTS assay to identify small molecule agonists of the TGF-beta/Smad signaling pathway - cell viability counter screen (AID 1346829); further: top concentration of the series differs between compounds; nearly all actives have a fitted effect of over 45% in size
# Summary of the method: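 Luminescence from CellTiter-Glo, read after a 30 min room-temperature incubation, gives cell viability of SBE-bla HEK 293T cells treated 5 hr with compounds at 37 C.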
# [8] = qHTS assay to identify small molecule agonists of the TGF-beta/Smad signaling pathway (AID 1346859; active means well fitted activation curve with a large enough effect in the signal ratio in the repeat runs, not every such curve was filed as active; the % refers to the signal ratio; further: series mostly up to about 77 µM)
# Summary of the method: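 Dual-wavelength fluorescence (460/530 nm emission) quantified beta-lactamase expression under the Smad binding element in HEK 293T cells following 5 hr compound treatment at 37 C.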
# [9] = biological target: Thyrotropin-releasing hormone receptor (Homo sapiens) (UniProt P34981); assay: qHTS assay to identify small molecule antagonists of the thyrotropin-releasing hormone receptor (TRHR) signaling pathway (AID 1346877; active means well fitted inhibition curve with a large enough effect in the repeat runs, not every such curve was filed as active; further: potency means the concentration at half of the fitted maximal effect; on activity, negative = inhibition: series mostly up to about 51 µM)
# Summary of the method: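 Intracellular calcium fluorescence, read kinetically every second over 3 min, reports TRH-evoked signalling in HEK293 cells carrying TRHR. Test compounds were added 5 min ahead of a 1 nM TRH challenge.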
# [10] = biological target: Thyrotropin-releasing hormone receptor (Homo sapiens) (UniProt P34981); assay: qHTS assay to identify small molecule agonists of the thyrotropin-releasing hormone receptor (TRHR) signaling pathway (AID 1346891; calls by dose curve;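 further: HEK293 cells expressing TRHR with calcium dye readout; series mostly up to about 58 µM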)
# Summary of the method: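 Kinetic fluorescence (3 min, 1 s intervals) reported intracellular calcium after compound transfer onto TRHR-Hek293 cells pre-loaded with dye for 2 h at 37 °C.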
# Sequence of Thyrotropin-releasing hormone receptor (Homo sapiens) (P34981 whole entry, looked up): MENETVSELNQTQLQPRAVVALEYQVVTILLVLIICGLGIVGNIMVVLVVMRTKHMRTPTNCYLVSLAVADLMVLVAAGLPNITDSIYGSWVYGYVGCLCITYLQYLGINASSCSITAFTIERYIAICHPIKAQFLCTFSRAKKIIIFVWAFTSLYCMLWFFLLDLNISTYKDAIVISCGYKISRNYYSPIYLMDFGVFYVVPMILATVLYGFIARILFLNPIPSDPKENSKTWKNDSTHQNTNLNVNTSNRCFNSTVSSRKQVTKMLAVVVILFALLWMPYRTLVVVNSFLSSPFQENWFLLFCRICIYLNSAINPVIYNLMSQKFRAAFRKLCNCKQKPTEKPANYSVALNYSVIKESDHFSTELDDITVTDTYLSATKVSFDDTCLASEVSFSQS
# Sequence of Progesterone receptor (Homo sapiens) (P06401 whole entry, looked up): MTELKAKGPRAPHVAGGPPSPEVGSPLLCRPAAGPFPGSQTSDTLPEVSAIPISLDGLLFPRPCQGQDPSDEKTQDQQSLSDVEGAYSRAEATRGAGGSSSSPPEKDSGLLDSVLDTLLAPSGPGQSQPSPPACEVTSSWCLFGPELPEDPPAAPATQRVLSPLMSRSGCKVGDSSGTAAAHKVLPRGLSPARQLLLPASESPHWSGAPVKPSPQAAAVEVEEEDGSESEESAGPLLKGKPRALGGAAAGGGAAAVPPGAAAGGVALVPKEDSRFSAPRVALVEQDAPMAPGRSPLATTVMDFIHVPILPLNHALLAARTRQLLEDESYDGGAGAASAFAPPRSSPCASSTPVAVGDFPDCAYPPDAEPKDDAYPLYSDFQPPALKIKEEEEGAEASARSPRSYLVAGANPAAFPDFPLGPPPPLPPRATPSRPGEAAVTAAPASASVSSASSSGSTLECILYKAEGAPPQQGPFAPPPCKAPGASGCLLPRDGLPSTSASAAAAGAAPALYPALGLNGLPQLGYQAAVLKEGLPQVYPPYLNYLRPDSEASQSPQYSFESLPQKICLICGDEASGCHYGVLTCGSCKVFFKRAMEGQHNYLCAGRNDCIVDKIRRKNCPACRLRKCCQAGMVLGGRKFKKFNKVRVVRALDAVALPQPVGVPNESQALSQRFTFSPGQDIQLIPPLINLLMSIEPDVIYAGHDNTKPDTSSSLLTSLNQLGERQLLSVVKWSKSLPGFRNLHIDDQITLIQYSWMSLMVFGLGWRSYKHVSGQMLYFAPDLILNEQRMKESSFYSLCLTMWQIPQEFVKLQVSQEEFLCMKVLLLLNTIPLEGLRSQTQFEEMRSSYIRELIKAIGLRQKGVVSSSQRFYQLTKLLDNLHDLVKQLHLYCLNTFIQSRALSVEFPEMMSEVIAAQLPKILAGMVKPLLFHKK
structure (smiles),measurement,setting,value
NC[C@H]1O[C@H](O[C@H]2[C@H](O[C@@H]3O[C@H](CO)[C@@H](O)[C@H]3O)C(O)[C@H](N)C[C@@H]2N)[C@H](N)[C@@H](O)[C@@H]1O (stereo partly specified),"activity change, negative = cytotoxicity",[1],3.36% [at 8.39 µM] (inactive)
same,activation,[2],14.9% [at 8.39 µM] (inactive)
same,"activity change, negative = inhibition",[3],0.98% [at 8.39 µM] (inactive)
same,"activity change, negative = cytotoxicity",[4],12.4% [at 8.39 µM] (inactive)
same,"activity change, negative = cytotoxicity",[5],9.53% [at 8.39 µM] (inactive)
same,"viability change, negative = cytotoxic",[6],-16.4% [at 6.97 µM] (inactive)
same,"activity change, negative = cytotoxicity",[7],21.1% [at 6.97 µM] (inactive)
same,activation,[8],6.05% [at 6.97 µM] (inactive)
same,"activity, negative = inhibition",[9],3.15% [at 4.65 µM] (inactive)
same,activation,[10],-0.179% [at 5.23 µM] (inactive)
Cc1cc(C(C)(C)C)cc(C)c1CC1=NCCN1,Potency,[1],inactive
same,Potency,[2],inactive
same,Potency,[3],inactive
same,Potency,[4],inactive
same,Potency,[5],inactive
same,Potency,[6],inactive
same,Potency,[7],inactive
same,Potency,[8],inactive
C/C=C/C=C/COC(=O)C(C)C,Potency,[1],inactive
same,Potency,[2],inactive
same,Potency,[3],inactive
same,Potency,[4],inactive
same,Potency,[5],inactive
same,Potency,[6],inactive
same,Potency,[7],inactive
same,Potency,[8],inactive
same,Potency,[9],inactive
same,outcome,[10],inactive
NC(=O)c1cccc([N+](=O)[O-])c1,Potency,[1],inactive
same,Potency,[2],inactive
same,Potency,[3],inactive
same,Potency,[4],inactive
same,Potency,[5],inactive
same,Potency,[6],inactive
same,Potency,[7],inactive
same,Potency,[8],inactive
same,Potency,[9],inactive
same,outcome,[10],inactive
CCOc1ccc2ccccc2c1C(=O)N[C@@H]1C(=O)N2[C@@H]1SC(C)(C)[C@@H]2C(=O)O,Potency,[1],inactive
same,Potency,[2],inactive
same,Potency,[3],inactive
same,Potency,[4],inactive
same,Potency,[5],inactive
same,Potency,[6],inactive
same,Potency,[7],inactive
same,Potency,[8],inactive
same,Potency,[9],inactive
same,outcome,[10],inactive
CC[N+](CC)(CC)CCOC(=O)C(C1CCCC1)C1CCCC1,Potency,[1],inactive
same,Potency,[2],inactive
same,Potency,[3],inactive
same,Potency,[4],inactive
same,Potency,[5],inactive
same,Potency,[6],inactive
same,Potency,[7],inactive
same,Potency,[8],inactive
same,Potency,[9],inactive
same,outcome,[10],inactive
OCC(F)(F)F,Potency,[1],inactive
same,Potency,[2],inactive
same,Potency,[3],inactive
same,Potency,[4],inactive
same,Potency,[5],inactive
same,Potency,[6],inactive
same,Potency,[7],inactive
same,Potency,[8],inactive
same,Potency,[9],inactive
same,outcome,[10],inactive
CCC(=O)C(=O)CC,Potency,[1],inactive
same,Potency,[2],inactive
same,Potency,[3],inactive
same,Potency,[4],inactive
same,Potency,[5],inactive
same,Potency,[6],inactive
same,Potency,[7],inactive
same,Potency,[8],inactive
same,Potency,[9],inactive
same,outcome,[10],inactive
CCC(CC)C(C)CCOC(C)=O (stereo unspecified),Potency,[1],inactive
same,Potency,[2],inactive
same,Potency,[3],inactive
same,Potency,[4],inactive
same,Potency,[5],inactive
same,Potency,[6],inactive
same,Potency,[7],inactive
same,Potency,[8],inactive
same,Potency,[9],inactive
same,outcome,[10],inactive
O=C1c2ccccc2C(=O)N1SC1CCCCC1,Potency,[1],inactive
same,Potency,[2],inactive
same,Potency,[3],inactive
same,Potency,[4],inactive
same,Potency,[5],inactive
same,Potency,[6],inactive
same,Potency,[7],inactive
same,Potency,[8],inactive
same,Potency,[9],30.1 µM (active) and inactive
same,outcome,[10],inactive
Cc1cccc(C)c1NC(=O)c1ccc(N)cc1,Potency,[1],inactive
same,Potency,[2],inactive
same,Potency,[3],inactive
same,Potency,[4],inactive
same,Potency,[5],inactive
same,Potency,[6],inactive
same,Potency,[7],inactive
same,Potency,[8],inactive
